# Test results reported in PubChem BioAssay (Tox21).
# Values without a mark were called inactive. Results filed as inconclusive are left out. Where a call stands in place of a potency, no number is given. Active and inactive are the calls of the source. Unless noted, calls follow the shape of the dose curve; as a rule, active = well fitted curve in the direction sought with a large enough effect in the repeat runs; inconclusive = weak or mixed curves; inactive = no such curve, though single readings can be large; an effect the other way counts as inactive or inconclusive.
# Key:
# [1] = Caspase-3/7 induction in HepG2 cells by small molecules, qHTS assay (AID 1346978); conditions: HepG2 caspase-3/7 activation, Caspase-Glo luminescence, 17 h; series mostly up to 92.4 µM; also: nearly all actives have a fitted effect of over 15% in size
# Procedure, shortened: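 Caspase-3/7 induction was measured by Caspase-Glo 3/7 luminescence (30 min, room temperature) after a 17 hr compound exposure of wild-type HepG2 cells seeded at 2,000 per well and pre-incubated 5 hr.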
# [2] = Caspase-3/7 induction in CHO-K1 cells by small molecules, qHTS cell viability counter screen (AID 1346979); conditions: CellTiter-Fluor fluorescence, 17 h; series mostly up to 92.4 µM; also: nearly all actives have a fitted effect of over 35% in size
# Procedure, shortened: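 Viability readout by fluorescence (CellTiter-Fluor) on wild-type CHO-K1 cells exposed for 16hr at 37C and 5% CO2 to compounds delivered in DMSO; reagent incubated 1hr before reading.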
# [3] = Caspase-3/7 induction in CHO-K1 cells by small molecules, qHTS assay (AID 1346980); conditions: CHO-K1 caspase-3/7 induction, Caspase-Glo luminescence, 17 h; series mostly up to 92.4 µM; also: nearly all actives have a fitted effect of over 15% in size
# Procedure, shortened: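 Luminescent Caspase-Glo 3/7 read (30min, room temperature) quantified apoptosis induction. Cells were wild-type CHO-K1, treated with compound for 17hr at 37 C and 5% CO2.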
# [4] = Caspase-3/7 induction in HepG2 cells by small molecules, qHTS cell viability counter screen (AID 1346981); conditions: CellTiter-Fluor fluorescence, 17 h; series mostly up to 92.4 µM; also: nearly all actives have a fitted effect of over 30% in size
# Procedure, shortened: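 Wild-type HepG2 cells (2,000/well) were allowed to settle for 5 hr at 37 C, 5% CO2, then dosed with compounds in DMSO by pin transfer. After 16 hr at 37 C, CellTiter-Fluor was added and fluorescence read 1 hr later.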
# [5] = target: Nuclear receptor subfamily 1 group I member 2 (Homo sapiens) (UniProt O75469); experiment: Human pregnane X receptor (PXR) small molecule agonists, qHTS assay (AID 1346982); conditions: PXR-Luc HepG2, CYP3A4 luciferase reporter, 24 h; series mostly up to 92.4 µM; also: nearly all actives have a fitted effect of over 35% in size; also: potency is read from the fitted curve at half-maximal effect
# Sequence of Nuclear receptor subfamily 1 group I member 2 (Homo sapiens) (O75469 whole entry, looked up): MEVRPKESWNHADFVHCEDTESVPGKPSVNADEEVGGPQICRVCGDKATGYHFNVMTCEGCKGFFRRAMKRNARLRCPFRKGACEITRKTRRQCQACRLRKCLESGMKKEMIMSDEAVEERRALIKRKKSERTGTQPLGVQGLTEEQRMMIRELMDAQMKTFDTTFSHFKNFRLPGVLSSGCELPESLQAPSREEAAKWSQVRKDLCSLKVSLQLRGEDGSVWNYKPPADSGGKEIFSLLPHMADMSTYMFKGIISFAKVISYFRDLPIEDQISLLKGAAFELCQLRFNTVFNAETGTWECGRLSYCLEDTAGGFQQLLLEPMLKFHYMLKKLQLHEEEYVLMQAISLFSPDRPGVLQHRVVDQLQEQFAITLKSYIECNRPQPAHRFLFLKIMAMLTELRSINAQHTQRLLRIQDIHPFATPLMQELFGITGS
# Procedure, shortened: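 PXR-Luc HepG2 cells (CYP3A4 promoter-driven luciferase) were seeded in medium with 5% charcoal-stripped FBS, left 5 hr at 37 C, then exposed to compounds in DMSO for 24 hr. Luminescence was read after ONE-Glo addition.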
# [6] = target: Acetylcholinesterase (Homo sapiens) (UniProt P22303); experiment: Acetylcholinesterase (AChE) small molecule antagonists: colormetric cell-based qHTS assay (AID 1347395; calls by dose curve; also: nearly all actives have a fitted effect of over 30% in size); conditions: SH-SY5Y cells AChE activity, colorimetric (Ellman); series mostly up to 115 µM
# Sequence of Acetylcholinesterase (Homo sapiens) (P22303 whole entry, looked up): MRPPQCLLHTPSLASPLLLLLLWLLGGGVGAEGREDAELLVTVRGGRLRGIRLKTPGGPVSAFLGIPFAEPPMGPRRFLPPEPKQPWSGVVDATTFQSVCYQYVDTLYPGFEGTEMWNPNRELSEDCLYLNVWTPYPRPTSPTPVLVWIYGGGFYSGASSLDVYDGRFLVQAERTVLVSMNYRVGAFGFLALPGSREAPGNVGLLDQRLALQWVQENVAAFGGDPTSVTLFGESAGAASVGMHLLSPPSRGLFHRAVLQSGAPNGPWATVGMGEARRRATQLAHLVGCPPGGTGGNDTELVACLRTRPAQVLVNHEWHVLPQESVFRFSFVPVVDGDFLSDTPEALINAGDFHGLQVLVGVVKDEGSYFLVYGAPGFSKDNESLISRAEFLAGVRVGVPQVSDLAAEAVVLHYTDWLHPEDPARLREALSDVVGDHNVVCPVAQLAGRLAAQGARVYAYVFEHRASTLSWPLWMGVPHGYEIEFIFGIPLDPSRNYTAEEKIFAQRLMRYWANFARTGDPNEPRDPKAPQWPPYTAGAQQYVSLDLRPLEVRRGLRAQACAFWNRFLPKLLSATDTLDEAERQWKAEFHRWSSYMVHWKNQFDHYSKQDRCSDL
# Procedure, shortened: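 Homogeneous whole-cell format. SH-SY5Y cells seeded overnight, dosed with compound (30 min, 37 C, 5% CO2), then given DTNB/acetylthiocholine cocktail for 90 min at 37 C; colorimetric signal.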
# [7] = target: Acetylcholinesterase (Homo sapiens) (UniProt P22303); experiment: Acetylcholinesterase (AChE) small molecule antagonists: enzyme-based qHTS assay (AID 1347397; calls by dose curve; also: nearly all actives have a fitted effect of over 55% in size); conditions: Potency: AChE enzyme activity inhibition; outcome: AChE enzyme activity inhibition; series mostly up to 115 µM
# Procedure, shortened: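 Absorbance-based detection of thiocholine with DTNB served as the read-out. Recombinant human AChE was exposed to compound for 30 min at RT before a 10 min RT incubation with acetylthiocholine.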
# [8] = target: Acetylcholinesterase (Homo sapiens) (UniProt P22303); experiment: Acetylcholinesterase (AChE) small molecule antagonists: fluorescence cell-based qHTS assay (AID 1347398; calls by dose curve; also: nearly all actives have a fitted effect of over 50% in size); conditions: SH-SY5Y cells; Potency: AChE activity; outcome: AChE activity; series mostly up to 115 µM
# Procedure, shortened: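 Fluorimetric cell-based assay: intact SH-SY5Y cells, 30 min compound preincubation at 37 C, acetylthiocholine substrate with thiol probe Thiolite Green, 40 min RT development, fluorescence 490/520 nm.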
# [9] = target: Acetylcholinesterase (Homo sapiens) (UniProt P22303); experiment: Acetylcholinesterase (AChE) small molecule antagonists: enzyme-based qHTS assay with human liver microsomes (AID 1347399; calls by dose curve; also: nearly all actives have a fitted effect of over 60% in size); conditions: Potency: qHTS inhibition; outcome: qHTS inhibition; series mostly up to 115 µM
# Procedure, shortened: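 Recombinant human AChE (50 mU/mL in the enzyme mix) and human liver microsomes (0.25 mg/mL final) were preincubated with compound and NADPH (0.25 mg/mL final) for 30 min at 37 C. Acetylthiocholine/DTNB was then added; thiocholine was read colorimetrically after 10 min at room temperature.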
# [10] = target: Cytochrome P450 2D6 (Homo sapiens) (UniProt P10635); experiment: Cytochrome P450 Family 2 Subfamily D Member 6 (CYP2D6) small molecule antagonists: luciferase reporter qHTS assay (AID 1671196); conditions: P450-Glo CYP2D6 enzyme assay, luciferin luminescence, 1 h; series mostly up to 115 µM; also: nearly all actives have a fitted effect of over 50% in size; also: potency is read from the fitted curve at half-maximal effect
# Sequence of Cytochrome P450 2D6 (Homo sapiens) (P10635 whole entry, looked up): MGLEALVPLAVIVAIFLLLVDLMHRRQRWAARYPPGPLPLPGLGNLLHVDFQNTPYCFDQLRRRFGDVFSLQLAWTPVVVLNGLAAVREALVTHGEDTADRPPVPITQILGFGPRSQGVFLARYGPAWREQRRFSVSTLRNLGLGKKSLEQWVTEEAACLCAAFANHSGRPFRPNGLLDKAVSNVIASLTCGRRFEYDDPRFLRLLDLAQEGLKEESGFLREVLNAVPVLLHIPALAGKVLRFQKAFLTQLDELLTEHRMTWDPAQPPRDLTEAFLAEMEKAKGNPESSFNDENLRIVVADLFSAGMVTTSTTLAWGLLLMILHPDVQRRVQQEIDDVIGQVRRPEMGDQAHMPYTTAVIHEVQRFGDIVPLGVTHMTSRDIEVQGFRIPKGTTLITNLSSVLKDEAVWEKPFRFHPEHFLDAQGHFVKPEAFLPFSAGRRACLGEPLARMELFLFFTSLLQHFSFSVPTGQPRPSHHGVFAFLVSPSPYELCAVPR
# Procedure, shortened: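 CYP2D6 enzyme–substrate mix was held with compound for 10 min at room temperature, then NADPH regeneration solution was added and the reaction ran 1 h at room temperature. Luciferin product was detected by luminescence after 20 min with detection reagent.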
# [11] = target: Cytochrome P450 2C19 (Homo sapiens) (UniProt P33261); experiment: Cytochrome P450 Family 2 Subfamily C Member 19 (CYP2C19) small molecule antagonists: luciferase reporter qHTS assay (AID 1671197); conditions: P450-Glo CYP2C19 enzyme, luciferin luminescence, 1 h; series mostly up to 115 µM; also: nearly all actives have a fitted effect of over 65% in size; also: potency is read from the fitted curve at half-maximal effect
# Sequence of Cytochrome P450 2C19 (Homo sapiens) (P33261 whole entry, looked up): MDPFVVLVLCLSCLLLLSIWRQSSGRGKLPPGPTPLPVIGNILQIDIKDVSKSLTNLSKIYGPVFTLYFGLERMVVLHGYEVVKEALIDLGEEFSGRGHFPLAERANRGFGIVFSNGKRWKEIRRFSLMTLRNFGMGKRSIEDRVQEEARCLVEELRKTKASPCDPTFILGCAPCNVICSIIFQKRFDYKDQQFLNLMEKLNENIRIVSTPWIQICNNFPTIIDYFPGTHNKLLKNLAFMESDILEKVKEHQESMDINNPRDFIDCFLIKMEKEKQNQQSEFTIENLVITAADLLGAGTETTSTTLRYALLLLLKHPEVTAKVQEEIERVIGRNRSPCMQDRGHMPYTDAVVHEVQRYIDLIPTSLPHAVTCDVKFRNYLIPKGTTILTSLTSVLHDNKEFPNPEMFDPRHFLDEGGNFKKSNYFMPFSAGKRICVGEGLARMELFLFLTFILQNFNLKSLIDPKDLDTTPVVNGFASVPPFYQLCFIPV
# Procedure, shortened: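 Relative luminescence units recorded 20 min after the detection reagent stopped a 1 h, 37C CYP2C19 reaction on proluciferin substrate, which was started by NADPH regeneration following 10 min room-temperature compound preincubation; ketoconazole positive control.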
# [12] = target: Cytochrome P450 2C9 (Homo sapiens) (UniProt P11712); experiment: Cytochrome P450 Family 2 Subfamily C Member 9 (CYP2C9) small molecule antagonists: luciferase reporter qHTS assay (AID 1671198); conditions: P450-Glo CYP2C9 enzyme assay, luciferin luminescence; series mostly up to 115 µM; also: nearly all actives have a fitted effect of over 50% in size
# Sequence of Cytochrome P450 2C9 (Homo sapiens) (P11712 whole entry, looked up): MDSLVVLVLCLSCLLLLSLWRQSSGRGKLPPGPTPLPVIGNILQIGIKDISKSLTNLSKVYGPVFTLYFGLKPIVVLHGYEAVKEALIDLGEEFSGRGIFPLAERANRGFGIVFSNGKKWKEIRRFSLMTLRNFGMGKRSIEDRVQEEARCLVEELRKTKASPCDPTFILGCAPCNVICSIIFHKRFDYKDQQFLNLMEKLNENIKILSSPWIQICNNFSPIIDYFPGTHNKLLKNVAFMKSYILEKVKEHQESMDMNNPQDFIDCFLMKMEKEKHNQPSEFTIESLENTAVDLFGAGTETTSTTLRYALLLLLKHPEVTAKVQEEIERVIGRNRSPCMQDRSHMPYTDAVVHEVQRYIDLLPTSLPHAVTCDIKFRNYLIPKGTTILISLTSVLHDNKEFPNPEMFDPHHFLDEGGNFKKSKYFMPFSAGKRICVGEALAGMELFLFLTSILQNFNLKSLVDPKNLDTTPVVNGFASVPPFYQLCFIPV
# Procedure, shortened: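 Enzyme-substrate mix preincubated with compound 10 min at room temperature; reaction started with NADPH regeneration solution, 1 h 37C. Luminescent luciferin product read after 20 min detection reagent.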
# [13] = target: Cytochrome P450 1A2 (Homo sapiens) (UniProt P05177); experiment: Cytochrome P450 Family 1 Subfamily A Member 2 (CYP1A2) small molecule antagonists: luciferase reporter qHTS assay (AID 1671199); conditions: P450-Glo CYP1A2 enzyme, luciferin luminescence, 1 h; series mostly up to 115 µM; also: nearly all actives have a fitted effect of over 50% in size; also: potency is read from the fitted curve at half-maximal effect
# Sequence of Cytochrome P450 1A2 (Homo sapiens) (P05177 whole entry, looked up): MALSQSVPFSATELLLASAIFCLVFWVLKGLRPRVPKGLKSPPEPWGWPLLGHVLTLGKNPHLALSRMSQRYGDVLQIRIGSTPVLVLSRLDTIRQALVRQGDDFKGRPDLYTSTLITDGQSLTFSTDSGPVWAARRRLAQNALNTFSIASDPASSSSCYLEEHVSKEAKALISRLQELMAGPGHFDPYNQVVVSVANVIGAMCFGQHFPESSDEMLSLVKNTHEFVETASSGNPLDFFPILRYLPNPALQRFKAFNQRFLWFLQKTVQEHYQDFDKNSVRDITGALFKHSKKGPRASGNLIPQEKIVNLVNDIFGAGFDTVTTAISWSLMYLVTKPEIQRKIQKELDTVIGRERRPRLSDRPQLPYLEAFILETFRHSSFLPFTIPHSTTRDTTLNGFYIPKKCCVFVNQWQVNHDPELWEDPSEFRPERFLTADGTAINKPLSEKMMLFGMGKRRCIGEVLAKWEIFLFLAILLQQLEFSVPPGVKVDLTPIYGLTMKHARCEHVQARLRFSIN
# Procedure, shortened: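 Human CYP1A2 activity measured with a P450-Glo proluciferin substrate; compounds in DMSO preincubated 10 min at room temperature with enzyme-substrate mix, then NADPH regeneration system added for 1 h. Luciferin detection reagent, 20 min, luminescence read.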
# [14] = target: Voltage-gated inwardly rectifying potassium channel KCNH2 (Homo sapiens) (UniProt Q12809); experiment: Human Ether-a-go-go-Related Gene (hERG) channel small molecule antagonists: fluorescence cell-based qHTS assay (AID 1671200); conditions: hERG-U2OS cells, FluxOR thallium flux fluorescence; series mostly up to 76.8 µM; also: nearly all actives have a fitted effect of over 50% in size; also: potency is read from the fitted curve at half-maximal effect
# Sequence of Voltage-gated inwardly rectifying potassium channel KCNH2 (Homo sapiens) (Q12809 whole entry, looked up): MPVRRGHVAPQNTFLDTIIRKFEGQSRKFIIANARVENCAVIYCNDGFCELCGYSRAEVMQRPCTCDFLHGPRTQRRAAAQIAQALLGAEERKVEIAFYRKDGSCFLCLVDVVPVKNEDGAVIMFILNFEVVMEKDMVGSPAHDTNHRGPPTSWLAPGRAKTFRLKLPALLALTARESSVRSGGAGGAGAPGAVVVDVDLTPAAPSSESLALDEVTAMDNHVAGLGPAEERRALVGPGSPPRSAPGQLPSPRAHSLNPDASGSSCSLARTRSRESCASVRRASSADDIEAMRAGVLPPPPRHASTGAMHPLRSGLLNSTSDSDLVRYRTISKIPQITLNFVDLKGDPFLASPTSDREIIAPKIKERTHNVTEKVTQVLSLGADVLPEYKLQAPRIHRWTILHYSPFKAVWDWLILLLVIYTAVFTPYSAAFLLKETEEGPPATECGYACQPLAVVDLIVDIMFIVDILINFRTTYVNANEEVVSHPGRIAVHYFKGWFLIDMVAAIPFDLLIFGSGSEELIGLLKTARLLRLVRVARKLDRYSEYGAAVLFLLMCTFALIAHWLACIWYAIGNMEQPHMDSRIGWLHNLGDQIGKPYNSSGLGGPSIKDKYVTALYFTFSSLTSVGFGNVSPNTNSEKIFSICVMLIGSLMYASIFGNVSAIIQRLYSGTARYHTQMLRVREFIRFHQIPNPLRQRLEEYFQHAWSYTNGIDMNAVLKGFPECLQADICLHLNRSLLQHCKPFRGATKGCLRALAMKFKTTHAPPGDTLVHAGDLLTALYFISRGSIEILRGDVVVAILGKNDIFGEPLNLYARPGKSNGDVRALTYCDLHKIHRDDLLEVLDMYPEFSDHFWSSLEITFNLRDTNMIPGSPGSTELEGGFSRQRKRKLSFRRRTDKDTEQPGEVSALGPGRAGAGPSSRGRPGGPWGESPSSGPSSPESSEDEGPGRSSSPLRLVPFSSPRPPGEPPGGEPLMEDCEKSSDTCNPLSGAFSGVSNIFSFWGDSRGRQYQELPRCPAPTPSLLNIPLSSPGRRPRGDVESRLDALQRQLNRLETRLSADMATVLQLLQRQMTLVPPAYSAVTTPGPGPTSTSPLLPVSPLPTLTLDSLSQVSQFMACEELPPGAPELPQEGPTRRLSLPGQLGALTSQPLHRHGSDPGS
# Procedure, shortened: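 Thallium served as the potassium surrogate; its influx into dye-loaded U2OS cells carrying the channel was measured by fluorescence over 2 min.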
# [15] = target: Cytochrome P450 3A4 (Homo sapiens) (UniProt P08684); experiment: Cytochrome P450 Family 3 Subfamily A Member 4 (CYP3A4) small molecule antagonists: luciferase reporter qHTS assay (AID 1671201); conditions: P450-Glo CYP3A4 enzyme, luciferin luminescence, 1 h; series mostly up to 115 µM; also: nearly all actives have a fitted effect of over 50% in size
# Procedure, shortened: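 Relative luminescence units after 20 min with luciferin detection reagent served as read-out. Beforehand, CYP3A4 turned over a proluciferin substrate for 1 h at room temperature with NADPH regeneration, following 10 min compound preincubation.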
# [16] = target: Nuclear receptor subfamily 1 group I member 2 (Rattus norvegicus) (UniProt Q9R1A7); experiment: Rat pregnane X receptor (rPXR) activation by small molecules, qHTS assay (AID 1346983); conditions: rPXR luciferase reporter cells, One-Glo luminescence, 24 h; active compounds read high; also: nearly all actives have a fitted effect of over 20% in size
# Sequence of Nuclear receptor subfamily 1 group I member 2 (Rattus norvegicus) (Q9R1A7 whole entry, looked up): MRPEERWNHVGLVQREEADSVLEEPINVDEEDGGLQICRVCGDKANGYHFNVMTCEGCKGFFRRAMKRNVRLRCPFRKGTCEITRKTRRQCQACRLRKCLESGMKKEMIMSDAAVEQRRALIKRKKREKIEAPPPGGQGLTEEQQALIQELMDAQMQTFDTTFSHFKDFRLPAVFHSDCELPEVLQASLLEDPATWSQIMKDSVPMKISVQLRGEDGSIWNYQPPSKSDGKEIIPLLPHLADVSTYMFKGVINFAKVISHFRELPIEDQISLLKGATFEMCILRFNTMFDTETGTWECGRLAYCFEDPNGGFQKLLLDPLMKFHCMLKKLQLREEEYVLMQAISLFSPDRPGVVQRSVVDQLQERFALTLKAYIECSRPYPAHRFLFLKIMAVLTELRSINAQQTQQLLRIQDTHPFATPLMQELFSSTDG
# Procedure, shortened: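 Luminescent readout (One-Glo luciferase, 30 min room temperature) followed 24 hr compound treatment at 37 C of rPXR cells plated 2,000 per well and preincubated 5hr; qHTS format with compounds delivered in DMSO.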
# [17] = target: Nuclear receptor subfamily 1 group I member 2 (Homo sapiens) (UniProt O75469); experiment: CYP3A4 induction through human pregnane X receptor (PXR) by small molecules, qHTS assay (AID 1346984); conditions: DPX-2 HepG2 PXR, CYP3A4-luciferin luminescence, 24 h; series mostly up to 46.1 µM; also: nearly all actives have a fitted effect of over 40% in size; also: potency is read from the fitted curve at half-maximal effect
# Procedure, shortened: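 DPX-2 cells (HepG2 co-transfected with PXR and CYP3A4 promoter-luciferase) treated with compounds 24 h at 37C; luciferin-IPA CYP3A4 substrate 3uM final added for 3 h, then One-Glo; luminescence read. qHTS format.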
# [18] = target: Nuclear receptor subfamily 1 group I member 2 (Homo sapiens) (UniProt O75469); experiment: Human pregnane X receptor (PXR) activation by small molecules, qHTS assay (AID 1346985); conditions: DPX-2 HepG2 CYP3A4-luciferase, 24 h; series mostly up to 38.3 µM; also: nearly all actives have a fitted effect of over 40% in size
# Procedure, shortened: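 DPX-2 cells (HepG2 co-transfected with a PXR response element and a CYP3A4-promoter luciferase construct) were seeded at 2,000 per well, rested 5 hr at 37C, then exposed to DMSO-dissolved compounds for 24 hr. Activation was read as luciferase luminescence.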
SMILES,outcome [1],Potency [2],outcome [3],Potency [4],Potency [5],Potency [6],Potency [7],Potency [8],Potency [9],Potency [10],Potency [11],Potency [12],Potency [13],Potency [14],Potency [15],max activation [16] [%],Potency [17],Potency [18]
ClCCCCCCCl,inactive,inactive,inactive,inactive,inactive,inactive,inactive,inactive,inactive,inactive,39.9 µM (active),inactive,35.6 µM (active),inactive,inactive,,,
CC(Cc1ccccc1)NCCCCl (centres undefined),inactive,inactive,inactive,inactive,inactive,inactive,inactive,inactive,inactive,1.74 µM (active),inactive,inactive,inactive,15.1 µM (active),,,,
CCC1(c2ccccc2)C(=O)N(COC)C(=O)N(COC)C1=O,inactive,inactive,inactive,inactive,inactive,inactive,inactive,inactive,inactive,inactive,6.92 µM (active),,inactive,,,3,10 µM (active),
O=[N+]([O-])CCO,inactive,inactive,inactive,inactive,inactive,inactive,inactive,inactive,inactive,inactive,inactive,inactive,inactive,inactive,inactive,,,
CCCOC(=O)Cc1ccc(OCC(=O)N(CC)CC)c(OC)c1,inactive,inactive,inactive,inactive,15 µM (active),inactive,inactive,inactive,inactive,inactive,inactive,inactive,,inactive,,,,
O=C(NC(O)C(Cl)(Cl)Cl)NC(O)C(Cl)(Cl)Cl (centres undefined),inactive,inactive,inactive,inactive,inactive,,inactive,inactive,inactive,inactive,inactive,inactive,inactive,,inactive,-0.374,inactive,inactive
BrCC1CO1 (centres undefined),inactive,inactive,inactive,inactive,inactive,inactive,inactive,inactive,inactive,inactive,inactive,inactive,inactive,inactive,inactive,,,
C=C(C)[C@H]1CN[C@H](C(=O)O)[C@H]1CC(=O)O,inactive,inactive,inactive,inactive,inactive,,inactive,inactive,inactive,inactive,inactive,inactive,inactive,inactive,inactive,-1.12,inactive,inactive
NCC1(CC(=O)O)CCCCC1,inactive,inactive,inactive,inactive,inactive,inactive,inactive,inactive,inactive,inactive,inactive,inactive,inactive,inactive,inactive,,,
